From PubChem BioAssay
This is a sample that favours compounds with a hit; in the whole collection about 28% have one here.
CYP2C9 inh: human CYP2C9 inhibition | P11712 | CYP2C9 Supersomes, luciferin-H conversion, luminescence | inhibition, % at 5 µM | actives 20% (n = 96,000);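 active = blocking of liver enzyme CYP2C9 beyond about 50% at 5 µM, limit read from the data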
CD11b adhes enh: increases human CD11b/CD18 adhesion to fibrinogen. P05107+P11215. actives 0.07% (n = 93,000). K562 CD11b/CD18 adhesion to fibrinogen, ATPlite luminescence. activation, % at 10 µM;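 active = 10 µM primary screen giving 50% or more activity, confirmed by 40% or more on retest at that dose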
Target sequence (P05107 whole entry, looked up, other chains not shown): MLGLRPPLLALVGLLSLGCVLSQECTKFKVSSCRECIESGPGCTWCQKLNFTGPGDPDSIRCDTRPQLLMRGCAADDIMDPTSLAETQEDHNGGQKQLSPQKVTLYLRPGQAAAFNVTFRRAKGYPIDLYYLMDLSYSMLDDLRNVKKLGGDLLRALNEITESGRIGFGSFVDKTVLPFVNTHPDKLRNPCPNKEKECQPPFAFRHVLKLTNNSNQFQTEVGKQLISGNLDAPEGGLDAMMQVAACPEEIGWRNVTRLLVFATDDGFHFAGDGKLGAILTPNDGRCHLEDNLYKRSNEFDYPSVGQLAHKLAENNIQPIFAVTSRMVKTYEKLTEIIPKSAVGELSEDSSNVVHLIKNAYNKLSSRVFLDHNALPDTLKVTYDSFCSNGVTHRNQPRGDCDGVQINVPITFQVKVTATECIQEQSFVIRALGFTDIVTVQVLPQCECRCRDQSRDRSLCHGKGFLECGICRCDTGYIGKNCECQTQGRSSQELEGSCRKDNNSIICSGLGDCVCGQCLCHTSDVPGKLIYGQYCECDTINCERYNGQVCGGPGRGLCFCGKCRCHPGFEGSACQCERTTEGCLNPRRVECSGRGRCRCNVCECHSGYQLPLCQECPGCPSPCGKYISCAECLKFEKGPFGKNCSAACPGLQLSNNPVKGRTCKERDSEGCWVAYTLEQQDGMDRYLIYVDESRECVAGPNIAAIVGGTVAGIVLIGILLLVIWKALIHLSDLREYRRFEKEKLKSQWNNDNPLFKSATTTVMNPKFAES
CYP2C19 inhib: inhibitors of human CYP2C19 | P33261 | CYP2C19 Supersomes, luciferin-H EGE luminescence, 30 min | inhibition, % at 5 µM | actives 21% (n = 96,000);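 active = CYP2C19 inhibition above a set limit at 5 µM in the primary screen, cut at about 50% in these data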
CYP2C19 activ: cytochrome P450 2C19 (human) activation; P33261; recombinant CYP2C19, luciferin-H EGE luminescence; hits give high values; 0 = fully inhibited enzyme, 1 = untreated enzyme; activation factor at 5 µM; 96,000 tested, under 10 active; AID 1025;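 active = activation factor of at least 2 at 5 µM in the primary screen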
CD11b adhes inh: CD11b/CD18-fibrinogen binding inhibition. inhibition, % at 10 µM. K562 CD11b/CD18 adhesion to fibrinogen, ATPlite luminescence; Mn2+ added to activate the integrin. P05107+P11215. actives 0.54% (n = 93,000);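 active = primary inhibition of 50% or more at 10 µM, then 40% or more on retest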
CYP2C9 activ: increases human cytochrome P450 2C9 activity | recombinant CYP2C9, luciferin-H conversion, luminescence; hits give high values; factor 1 = untreated enzyme, 0 = blocked | activation factor at 5 µM | actives 1.4% (n = 96,000) | AID 1024;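 active = activation factor of 2 or more for CYP2C9 at a 5 µM dose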
A number is an active result; n = inactive; x = no result given.

SMILES	CYP2C9 inh	CD11b adhes enh	CYP2C19 inhib	CYP2C19 activ	CD11b adhes inh	CYP2C9 activ
OC(COc1c(Cl)cc(Cl)cc1Cl)CN1CCCCC1 (stereo not drawn)	n	n	n	n	n	n
Cc1ccc(-c2nc(C)sc2CC(=O)Nc2cccc(C)c2C)cc1	x	n	x	x	n	x
COc1ccc(NC(=O)Cc2nc3ccccc3[nH]2)cc1	n	n	66.8	n	n	n
Cc1nc(SCC(=O)Nc2ccc3c(c2)OCCO3)c2oc3ccccc3c2n1	73	x	96	n	x	n
Cc1nc2ccccc2c(=O)n1NC(=O)COc1ccccc1	n	n	n	n	n	n
CN(C)c1nc(OCCOC(=O)Nc2ccc(Cl)cc2Cl)nc(N(C)C)n1	52.6	x	97.7	n	x	n
CCOC(=O)c1c(NC(=O)CSc2nnc(CNc3ccc(F)cc3)o2)sc(C)c1C	63	n	n	n	n	n
N/N=c1\sc2ccccc2n1-c1ccccc1	n	x	n	n	x	n
c1ccc(Oc2cccc(OCCn3cncn3)c2)cc1	68	n	95	n	n	n
O=C(CN1N=C(c2ccc(Cl)cc2)CCC1=O)NCCN1CCc2ccccc2C1	x	n	x	x	n	x
Cc1c(C(=O)OCC(=O)N2CC(=O)Nc3ccccc32)oc2ccc(Br)cc12	n	n	n	n	n	n
CCC1(c2ccc(F)cc2)NC(=O)N(CC(=O)N2CCOCC2)C1=O (stereo not drawn)	n	n	n	n	n	n
O=C(O)CCSc1nnc(-c2cccnc2)n1-c1ccccc1	n	n	n	n	n	n
CCOC(=O)C1CCCN(Cc2ccccc2F)C1 (stereo not drawn)	n	n	75.0	n	n	n
Cc1cc(Cl)c(S(=O)(=O)N2CCCCCC2)cc1OCC(=O)NC1CCCCC1	89.3	n	89.9	n	76.9	n
CCOC(=O)N1CCC(Nc2c(N3CCN(c4cccc(C(F)(F)F)c4)CC3)c(=O)c2=O)CC1	58	n	n	n	n	n
CCN(CC)c1ccc(/C=C(\C#N)C(=O)NCc2ccco2)cc1	x	n	x	x	n	x
COc1ccc(N2CCN(C(c3ccccc3)c3nnnn3Cc3ccc(F)cc3)CC2)cc1 (stereo not drawn)	n	n	64	n	n	n
COc1ccc2c(c1OC)C(=O)N1N=C(c3ccc(O)cc3)CC21 (stereo not drawn)	n	n	n	n	n	2.4
O=[N+]([O-])c1ccc(N2CCN(S(=O)(=O)c3ccccc3)CC2)cc1NCc1ccco1	x	n	x	x	n	x
O=C(COC(=O)CCCSc1nc2ccccc2[nH]1)NC(=O)NC1CCCC1	n	n	n	n	n	n
Cc1onc(-c2c(F)cccc2Cl)c1C(=O)Nc1nnc(-c2ccccc2)s1	n	n	n	n	n	n
CC1=C2C(CCS2(=O)=O)CC2(C1)C(=O)OC(C)(C)OC2=O (stereo not drawn)	n	n	82	n	n	n
O=C(NCC1CCN(c2ccc(S(=O)(=O)N3CCOCC3)cc2)CC1)c1ccc(Cl)cc1	n	n	n	n	n	n
O=c1ccc(S(=O)(=O)N2CCC(Cc3ccccc3)CC2)c[nH]1	n	n	n	n	n	n
SMILES	CYP2C9 inh	CD11b adhes enh	CYP2C19 inhib	CYP2C19 activ	CD11b adhes inh	CYP2C9 activ
O=C(Nc1nccs1)C1CCCN(S(=O)(=O)c2cccnc2)C1 (stereo not drawn)	n	n	n	n	n	n
CC(C)CCCC(C)NS(=O)(=O)Cc1ccccc1 (stereo not drawn)	92	n	55	n	n	n
Cc1nc(C)c(C(=O)NCc2ccccc2Cl)o1	n	n	n	n	n	n
COC(=O)C1=C(N)n2c(s/c(=C\c3cccnc3)c2=O)=C(C(=O)OC)C1c1cccnc1 (stereo not drawn)	n	n	70	n	n	n
C=CCn1c(-c2c[nH]c3ccccc23)n[nH]c1=S	n	n	n	n	n	n
CC(C)N(C(=O)CSc1nnc(Cn2nnc3ccccc32)n1C)C(C)C	n	n	n	n	n	n
CCOc1ccc(C(=O)N2CCN(c3ccccc3)CC2)cc1OCC	n	x	n	n	x	n
CCOc1ccc(NS(=O)(=O)c2cc(OC)ccc2OC)cc1	79.1	n	n	n	n	n
COc1ccc(N2CC(C(=O)NCc3cccnc3)CC2=O)cc1 (stereo not drawn)	n	n	n	n	n	n
Cc1ccc(S(=O)(=O)N2CC3CCC2C3)cc1 (stereo not drawn)	n	n	64.6	n	n	n
